# Assay results reported in PubChem BioAssay (NCI).
# This is part of a sample that, as a whole, favours compounds with a hit. Of some 83,000 tested, about 20% had one in any assay.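 Negative percent growth values reflect cell death: -40 means 40% of the cells present at the start died, and -100 means all died.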 Values without a mark were called inactive. Active and inactive are the calls of the source. Rule for the calls: active = growth percent below 10; inactive = the rest.
# Tested on: SK-MEL-5 melanoma
# Assay: NCI-60 one-dose screen, 48 h (100 = growth as untreated, 0 = no growth, -100 = all killed)
# Conditions: 10 µM
row,SMILES,growth
1,O=C(/C=C/c1ccco1)c1nc2ccccc2n1Cc1ccc(Br)cc1,57.5%
2,O=C(/C=C/c1ccco1)c1nc2ccccc2n1Cc1ccc(F)cc1,86.5%
3,COc1cc2cc(C(=O)N3C[C@@H](CCl)c4c3cc(OC(=O)N3CCN(C)[C@@H]5CSSC[C@@H]53)c3ccccc43)[nH]c2c(OC)c1OC,-32.2% (active)
4,C#CC[Se]C(=O)c1ccc2n[se]nc2c1,83.2%
5,O=C(/C=C/c1ccc(Cl)cc1Cl)c1nc2ccccc2n1Cc1ccc(F)cc1,74.5%
6,O=C(/C=C/c1ccc(Cl)cc1)c1nc2ccccc2n1Cc1ccc(Br)cc1,85%
7,CCOP(=O)(OCC)C(NC(C)=O)C(=O)SCCN (centres undefined),99.1%
8,COc1cc2cc(C(=O)N3C[C@@H](CCl)c4c3cc(OC(=O)N3CCN(C)[C@@H]5CSSC[C@H]53)c3ccccc43)[nH]c2c(OC)c1OC,-100% (active)
9,COc1ccc2cc([C@H](C)C(=O)[Se]CCC#N)ccc2c1,-70.4% (active)
10,CC12OOC(C)(OO1)C2CCC(=O)OCCNc1ccnc2cc(Cl)ccc12 (centres undefined),36.5%
11,CC(C)N=C([Se])NC(=O)c1cccs1,-59.7% (active)
12,Cc1ccc2[nH]c(=S)n(-c3ccc(F)cc3)c(=O)c2c1,98.3%
13,CCOC(=O)C1=C(Nc2ccccc2)C(=O)OC12C(=O)Nc1ccccc12 (centres undefined),107%
14,CC12CCC3(CCC(=O)NCCCNc4ccnc5cc(Cl)ccc45)[C@@](C)(OO[C@]3(C)O1)O2,14.2%
15,CC[C@]12C=CCN3CC[C@@]4(c5ccc(OC)cc5N(C)[C@H]4[C@@](O)(C(=O)OC)[C@@H]1OC(=O)CCCC[P+](C1CCCCC1)(C1CCCCC1)C1CCCCC1)[C@@H]32,-96.1% (active)
16,CC(=O)Oc1ccccc1C(=O)[Se]C(=NC(C)C)NC(C)C,-84.4% (active)
17,COCCOCCOCCOc1ccc(-n2cc(CCCN(CCNc3ccnc4cc(Cl)ccc34)C(=O)CCC(=O)O[C@@H]3O[C@@H]4OC5(C)CC[C@H]6[C@H](C)CC[C@@H]([C@H]3C)[C@@]46OO5)nn2)cc1,-16.4% (active)
18,C[C@H]1[C@@H](CC(=O)N[C@@H](Cc2coc3ccccc23)B(O)O)O[C@@H]2OC3(C)CC[C@H]4[C@H](C)CC[C@@H]1[C@@]24OO3,-97.2% (active)
19,COP(=O)(CC(F)(F)C(F)(F)F)OC,80.8%
20,CC12OOC(C)(OO1)C2CCC(=O)NCCNc1ccnc2cc(Cl)ccc12 (centres undefined),93.9%

row,SMILES,growth
1,CC[C@]12C=CCN3CC[C@@]4(c5ccc(OC)cc5N(C)[C@H]4[C@@](O)(C(=O)OC)[C@@H]1OC(=O)CCC[P+](c1ccc(C)cc1)(c1ccc(C)cc1)c1ccc(C)cc1)[C@@H]32,-99.4% (active)
2,CC(C)N=C([Se])NC(=O)c1ccccc1,-57.1% (active)
3,CC[C@]12C=CCN3CC[C@@]4(c5ccc(OC)cc5N(C)[C@H]4[C@@](O)(C(=O)OC)[C@@H]1OC(=O)CCC[P+](C1CCCCC1)(C1CCCCC1)C1CCCCC1)[C@@H]32,-98.4% (active)
4,CC1=C(COCCOC(=O)c2ccc(S(=O)(=O)F)cc2)C2=C(C)C3(CC3)[C@@](C)(O)C(=O)C2=C1,-92.1% (active)
5,CC[C@]12C=CCN3CC[C@@]4(c5ccc(OC)cc5N(C)[C@H]4[C@@](O)(C(=O)OC)[C@@H]1OC(=O)CCCC[P+](c1ccc(OC)cc1)(c1ccc(OC)cc1)c1ccc(OC)cc1)[C@@H]32,-97% (active)
6,CC1=C(CCC=NNC(N)=O)C2=C(C)C3(CC3)[C@@](C)(O)C(=O)C2=C1,-100% (active)
7,CC[C@@]12CC(C(=O)OC)=C3Nc4cc5c(cc4[C@@]34CCN(C[C@H]3O[C@H]31)[C@@H]24)[C@@H]1[C@H](O5)[C@@H](O)[C@@]2(CC)CC(C(=O)OC)=C3Nc4cc(OC)ccc4[C@@]34CCN1[C@@H]24,-85.1% (active)
8,CCOP(=O)(CC(F)(F)C(F)(F)F)OCC,78.9%
9,CC1=C2C(=C[C@@](C)(COP(=O)(Oc3ccccc3)Oc3ccccc3)[C@@H]2O)C(=O)[C@@](C)(O)C12CC2,-99.2% (active)
10,CC(=O)Oc1ccccc1C(=O)NC([Se])=NC1CCCCC1,-80% (active)
11,C[C@H]1[C@H](OC(=O)CCC(=O)N(CCCc2cn(-c3ccc(CN4CCOCC4)cc3)nn2)CCNc2ccnc3cc(Cl)ccc23)O[C@@H]2OC3(C)CC[C@H]4[C@H](C)CC[C@@H]1[C@@]24OO3,-90% (active)
12,O=C(/C=C/c1ccc(Cl)cc1)c1nc2ccccc2n1Cc1ccc(F)cc1,69%
13,CC1=C(CCC=O)C2=C(C)C3(CC3)[C@@](C)(O)C(=O)C2=C1,-100% (active)
14,O=C(NC([Se])=NC1CCCCC1)c1ccc2c(c1)OCO2,79.3%
15,C[C@H]1[C@H](OC(=O)CCC(=O)N(CCCc2cn(-c3ccc(C#N)cc3)nn2)CCNc2ccnc3cc(Cl)ccc23)O[C@@H]2OC3(C)CC[C@H]4[C@H](C)CC[C@@H]1[C@@]24OO3,22.9%
16,C[C@H]1[C@@H](Oc2ccc(-c3cn(-c4ccnc5cc(Cl)ccc45)nn3)cc2)O[C@@H]2OC3(C)CC[C@H]4[C@H](C)CC[C@@H]1[C@@]24OO3,20.3%
17,COc1ccc(/C=C/C(=O)c2nc3ccccc3n2Cc2ccc(Br)cc2)cc1,83.3%
18,COC(=O)CCn1c(-c2ccc(-n3cc(-c4ccc(O[C@H]5O[C@@H]6OC7(C)CC[C@H]8[C@H](C)CC[C@@H]([C@H]5C)[C@@]68OO7)cc4)nn3)cc2)nc2ccccc21,1.38% (active)
19,C[C@H]1[C@H](OC(=O)CCC(=O)N(CCCc2cn(-c3ccc([N+](=O)[O-])cc3)nn2)CCNc2ccnc3cc(Cl)ccc23)O[C@@H]2OC3(C)CC[C@H]4[C@H](C)CC[C@@H]1[C@@]24OO3,17.8%
